For 15 molecules, growth results are on record in PubChem BioAssay (NCI).

About 83,000 compounds went through this panel and 20% of them were active in at least one assay; those are over-represented in the sample as a whole.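 Single-dose data. Exposure time 48 hours. Values below 10 considered active.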 Unmarked numbers belong to inactive results. Activity calls are given as the source filed them.

Some test systems named below: DU-145 prostate; K-562 leukemia; MALME-3M melanoma; MDA-MB-231 breast; RXF 393 renal; SF-268 CNS; SF-295 CNS; SF-539 CNS; M14 melanoma.
Common to all, as to assay: NCI-60 one-dose screen, 48 h (100 = growth as untreated, 0 = no growth, -100 = all killed)
Holding throughout (conditions): 10 µM unless noted

Consider `COC(=O)CCCCN=Cc1c(O)c(O)c(C(C)C)c2cc(C)c(-c3c(C)cc4c(C(C)C)c(O)c(O)c(C=NCCCCC(=O)OC)c4c3O)c(O)c12`, for which the growth with DU-145 prostate was 24.3%; in the assay on K-562 leukemia, 10.3%; with MALME-3M melanoma, 42.5%; with MDA-MB-231 breast it was 6.38% (active); with RXF 393 renal, 8.84% (active); in the assay with SF-268 CNS, 24.2%. For the same molecule, the growth was 2.79% (active) in the assay with SF-295 CNS, 24.2% in the assay on SF-539 CNS and 22.9% in the assay on M14 melanoma.

For the molecule `Nc1nn2cc(-c3ccc(Cl)s3)nc2c2ccccc12`, the growth in the assay with DU-145 prostate is 99%; with K-562 leukemia, 85.3%; in the assay with MALME-3M melanoma, 101%; in the assay with MDA-MB-231 breast, 68.9%; in the assay with RXF 393 renal, 133%; in the assay on SF-268 CNS, 94.1%. Besides, the results for the growth in the assay with SF-295 CNS, in the assay on SF-539 CNS and in the assay on M14 melanoma were 93.7%, 81.7% and 97%, respectively.

`O=S=Nc1ccc([N+](=O)[O-])cc1`: the growth in the assay on DU-145 prostate is 84.8%; with K-562 leukemia it was 75.6%; in the assay on MALME-3M melanoma, 96.8%; with MDA-MB-231 breast, 95.4%; with RXF 393 renal it was 111%; in the assay with SF-268 CNS, 91.8%. The growth with SF-295 CNS is 98.9%; in the assay on SF-539 CNS it was 95.4%; with M14 melanoma it was 94%.

In the case of `COc1ccccc1OCC(=O)Nc1sc2c(c1C(N)=O)CCC2`, the growth is 58.4% in the assay on DU-145 prostate; 52.5% in the assay with K-562 leukemia; 91.9% in the assay on MALME-3M melanoma; 92.1% with MDA-MB-231 breast; 48.1% in the assay on RXF 393 renal; 43.7% in the assay on SF-268 CNS. Moreover, the growth was 15.2% with SF-295 CNS, 59.6% in the assay with SF-539 CNS and 66.4% with M14 melanoma.

In the case of `COc1ncc(-c2ccc3ncnc(Nc4cccc(Cl)c4)c3c2)cc1NS(=O)(=O)C1CC1`, the growth in the assay on DU-145 prostate was 26%; in the assay with K-562 leukemia it was 60.5%; with MALME-3M melanoma it was 15.9%; with MDA-MB-231 breast, 37.9%; in the assay with RXF 393 renal, 1.04% (active); in the assay on SF-268 CNS, 43%. The growth is 34.2% with SF-295 CNS, 27% in the assay on SF-539 CNS and 56.6% with M14 melanoma.

Take `COc1ccc(/C(=N/O)c2cc(F)c(F)c(OC)c2F)cc1O`: the growth was 16.9% in the assay on DU-145 prostate; 10.3% with K-562 leukemia; 60.7% in the assay on MALME-3M melanoma; 47.8% with MDA-MB-231 breast; 16.7% with RXF 393 renal; 48.1% with SF-268 CNS. The values for the growth in the assay on SF-295 CNS, in the assay on SF-539 CNS and with M14 melanoma were 1.83% (active), -22.8% (active) and 15.4%, respectively.

As for `COc1ccc(C2NC3=C(CCCC3)C(C#N)(C#N)C2(C#N)C#N)cc1` (stereo not given), the growth in the assay with DU-145 prostate was 94.2%; in the assay with K-562 leukemia it was 12.5%; in the assay with MALME-3M melanoma, 71.6%; in the assay on MDA-MB-231 breast, 70.1%; in the assay on RXF 393 renal, 93.8%; with SF-268 CNS it was 97.8%. The growth in the assay with SF-295 CNS is 99.7%; with SF-539 CNS, 101%; in the assay with M14 melanoma, 90.7%.

Consider `COc1ccc(Cl)cc1NC(N)=S`, for which the growth in the assay with DU-145 prostate was 108%; with K-562 leukemia it was 104%; in the assay with MALME-3M melanoma, 104%; in the assay with MDA-MB-231 breast, 104%; in the assay on RXF 393 renal it was 112%; in the assay with SF-268 CNS, 99.5%. The growth was 106% with SF-295 CNS, 99.8% with SF-539 CNS and 105% in the assay on M14 melanoma.

For `CN(C)c1nc(N)c(N=O)c(N)n1`, the growth was 113% in the assay with DU-145 prostate; 103% in the assay with K-562 leukemia; 118% in the assay with MALME-3M melanoma; 108% in the assay on MDA-MB-231 breast; 118% in the assay with RXF 393 renal; 110% with SF-268 CNS. Also, the growth in the assay on SF-295 CNS was 127%; in the assay on SF-539 CNS it was 110%; in the assay with M14 melanoma, 111%.

For the molecule `Nc1ccc(S(=O)(=O)c2ccc(Cl)cc2)cc1`, the growth in the assay with DU-145 prostate was 104%; with K-562 leukemia, 109%; with MALME-3M melanoma it was 85.7%; in the assay with MDA-MB-231 breast, 92.3%; in the assay on RXF 393 renal, 113%; with SF-268 CNS, 96.8%. The growth with SF-295 CNS is 98.2%; in the assay on SF-539 CNS, 86%; in the assay on M14 melanoma, 96.1%.

Turning to `COc1cccc2nc(Nc3ccc(NC(=O)c4ccc5ncccc5c4)cc3)ccc12`, the growth in the assay on DU-145 prostate is 89.6%; in the assay with K-562 leukemia, 60.1%; with MALME-3M melanoma, 70.2%; in the assay on MDA-MB-231 breast it was 68.3%; in the assay with RXF 393 renal it was 30%; in the assay on SF-268 CNS it was 82.8%. The growth in the assay with SF-295 CNS is 6.41% (active); with SF-539 CNS, 48.1%; with M14 melanoma, 92.6%.

As to `CCOC(=O)c1cc(/C(=N\O)c2cc(OC)c(OC)c(OC)c2)n2c(C)cccc12`, the growth is 50.1% with DU-145 prostate; 16.8% in the assay with K-562 leukemia; 44.8% with MALME-3M melanoma; 48.7% in the assay on MDA-MB-231 breast; 34.5% in the assay on RXF 393 renal; 43% with SF-268 CNS. In addition, the growth was 11.3% in the assay on SF-295 CNS, 15.2% with SF-539 CNS and 20.8% in the assay on M14 melanoma.

As to `O=C(Nc1ccc(I)cc1)c1cc([N+](=O)[O-])ccc1O`, the growth in the assay on DU-145 prostate was 51.4%; in the assay with K-562 leukemia, 18.7%; with MALME-3M melanoma it was -2.87% (active); in the assay with MDA-MB-231 breast, 16.2%; in the assay with RXF 393 renal it was 7.47% (active); in the assay on SF-268 CNS, 39.4%. Further, the growth with SF-295 CNS was 33.7%; in the assay with SF-539 CNS, 20.4%; with M14 melanoma, 31.3%.

Turning to `C=C1C(=O)O[C@H]2[C@H]1CC/C(COC(=O)NCc1cc(OC)cc(OC)c1)=C\CC[C@@]1(C)O[C@@H]21`, the growth in the assay with DU-145 prostate is -6.21% (active); in the assay on K-562 leukemia, 3.43% (active); in the assay on MALME-3M melanoma it was -44.1% (active); with MDA-MB-231 breast, -5.09% (active); in the assay on RXF 393 renal, -41.9% (active); in the assay with SF-268 CNS it was 21.4%. Also, the growth with SF-295 CNS was 81.4%; with SF-539 CNS, 5.25% (active); in the assay on M14 melanoma it was -31% (active).

As to `COc1ccc2c(c1)C=CC(C#N)N2C(=O)c1ccccc1` (stereo not given), the growth was 3.08% (active) in the assay with DU-145 prostate; 7.66% (active) with K-562 leukemia; 66.8% with MALME-3M melanoma; 25.4% with MDA-MB-231 breast; 30.4% in the assay on RXF 393 renal; 34% with SF-268 CNS. Also, the growth with SF-295 CNS is -1.96% (active); in the assay with SF-539 CNS, -21.2% (active); with M14 melanoma, 15.9%.
